ASM inhibitor: Inhibitors of Secretory Acid Sphingomyelinase (S-ASM): qHTS | AID 504937, 2011 | 340,000 tested, 0.006% active | Sphingomyelin phosphodiesterase (Homo sapiens), P17405 | Potency, µM (series often up to 57.5 µM), hits mostly inhibitors | placental ASM, HMU-PC fluorogenic substrate, 60 min
Target sequence (P17405 47-631 limits assumed): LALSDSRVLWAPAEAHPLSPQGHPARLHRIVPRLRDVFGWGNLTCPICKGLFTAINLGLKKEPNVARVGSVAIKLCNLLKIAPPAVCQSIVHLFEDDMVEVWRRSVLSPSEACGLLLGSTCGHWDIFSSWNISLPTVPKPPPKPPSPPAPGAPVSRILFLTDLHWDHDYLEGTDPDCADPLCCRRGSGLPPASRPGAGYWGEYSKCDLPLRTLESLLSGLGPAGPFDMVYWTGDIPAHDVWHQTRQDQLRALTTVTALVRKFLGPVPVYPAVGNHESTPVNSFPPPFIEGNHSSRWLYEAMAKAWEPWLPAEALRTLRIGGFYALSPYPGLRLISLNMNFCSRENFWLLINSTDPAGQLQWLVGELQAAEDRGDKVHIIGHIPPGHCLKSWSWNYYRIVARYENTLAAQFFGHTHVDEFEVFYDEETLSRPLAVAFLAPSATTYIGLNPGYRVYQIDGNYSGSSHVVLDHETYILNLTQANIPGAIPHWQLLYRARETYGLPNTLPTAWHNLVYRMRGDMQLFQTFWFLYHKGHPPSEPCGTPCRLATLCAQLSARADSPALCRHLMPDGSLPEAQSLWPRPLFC
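Human placenta-derived ASM enzyme was preincubated with compound for 10 minutes at room temperature, then given fluorogenic substrate HMU-PC0 (9 uM final) for 60 minutes at 37 °C; a pH 10 stop preceded fluorescence reading at Ex 386/Em 447 nm.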
TGFb SMAD3 inh: qHTS for Inhibitors of TGF-b. HepG2 CAGA-GFP TGF-b/SMAD3 reporter, GFP fluorescence, 18 h; TGF-beta stimulated, 500 pg/mL final. Potency, µM (series often up to 46.1 µM), hits mostly inhibitors. 410,000 tested, 1.2% active; note: nearly all actives have a fitted effect of over 65% in size
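Smad-responsive CAGA-GFP expression was quantified in HEPG2 cells exposed to compounds and 500 pg/mL final TGF-beta for 18 h at 37 degrees C; unstimulated wells defined full inhibition.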
DT40 TDP1 CPT: qHTS for Inhibitors of human tyrosyl-DNA phosphodiesterase 1 (TDP1): qHTS in cells in presence of CPT. chicken DT40 Tdp1-/-;hTDP1 cells + 20 nM CPT, ATP luminescence, 48 h. Potency, µM (series often up to 46.2 µM), most hits filed as inhibitors. 420,000 tested, 12% active. AID 686979, 2013; note: nearly all actives have a fitted effect of over 55% in size
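Chicken DT40 Tdp1-/- cells stably complemented with human TDP1 were seeded at 400 cells/well in medium containing 20 nM camptothecin, exposed to pin-transferred compounds, and grown at 37 °C for at least 48 hr. Viability was read as ATP luminescence.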
HepG2 viability: qHTS for Inhibitors of TGF-b: Cytotox Counterscreen; HepG2 CAGA-GFP viability, ATP luminescence, 18 h; Potency, µM (series often up to 46.1 µM), hits mostly cytotoxic; 410,000 tested, 0.76% active; AID 588856, 2011
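CellTiter-Glo luminescence gave cytotoxicity after 18 hours at 37 degrees C. The cells were HepG2 CAGA-GFP in 1% FBS DMEM, stimulated with 500 pg/mL TGF-beta after compound addition. %Activity was normalised to no-cell wells (complete cell-killing) and DMSO (no toxicity), and curves were fitted and classified.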
IL1B secr inh: qHTS for Inhibitors of Inflammasome Signaling: IL-1-beta AlphaLISA Primary Screen. activity change, % at 57.5 µM. 360,000 tested, 4.7% active. THP-1 LPS/ATP IL-1B secretion, AlphaLISA, 16 h; stronger effect = lower value. AID 743279, 2014; in the data active = activity change below about -50%; inconclusive = mostly about -30% to -49%
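THP-1 cells pretreated 1 hr with compounds (up to 57.5 uM final), then stimulated with LPS (250 ng/mL final) plus ATP (1.25 mM final); secreted IL-1B measured by AlphaLISA after 16 hr, decreased signal indicating inhibition.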
TDP1 cell noCPT: qHTS for Inhibitors of human tyrosyl-DNA phosphodiesterase 1 (TDP1): qHTS in cells in absence of CPT; 420,000 tested, 15% active; Potency, µM (series often up to 46.2 µM), actives largely listed as inhibitors; DT40 Tdp1-/- hTDP1 cells, no CPT, ATP luminescence, 48 h; AID 686978, 2013; note: nearly all actives have a fitted effect of over 55% in size
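DT40 Tdp1-/-;hTDP1 cells, no CPT (DMSO vehicle only), 400 cells/well; compounds pin-transferred; ≥48 hr, 37 °C; CellTiter-Glo 30 min RT dark, luminescence read.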
Hits are given with their value; – = inactive; ? = inconclusive; · = no result shown; [ ] = dose if it differs, or a comment. An excerpt weighted towards active compounds, which were near 19% of everything screened. Unless noted, calls come from the whole dose curve; as a rule, active = well fitted curve in the direction sought with a large enough effect; inconclusive = small, poorly fitted or top-dose-only effect, or another doubt; inactive = no such curve, though single readings can be large; an effect the other way counts as inactive or inconclusive.

SMILES	ASM inhibitor	TGFb SMAD3 inh	DT40 TDP1 CPT	HepG2 viability	IL1B secr inh	TDP1 cell noCPT
CCCN=C1CC(C)(C)CC(=O)/C1=C(/O)CCC	–	–	–	–	–	–
O=C(/C=C/c1ccc(O)c(O)c1)NC(=O)c1ccccc1O	–	–	–[9.04 µM]	–	–	–[9.04 µM]
CCN(C(=O)c1cc2c(=O)oc3ccc(C)cc3c2s1)c1ccccc1C	·	–	?	–	·	?
COc1ccc(N(CC(=O)NC(C)c2ccccc2)S(=O)(=O)c2c(C)nn(C)c2C)cc1 (stereo unspecified)	·	?	–	–	·	?
O=C(CN(Cc1ccccc1)S(=O)(=O)c1ccc(Br)cc1)NCc1ccco1	–	–	–	–	–	–
O=C(Cn1cnnn1)N[C@@H]1C(=O)N2C(C(=O)O)=C(CSc3nncs3)CS[C@H]12	·	·	–	·	·	–
CC/C(=N\NC(=S)Nc1cc(C)ccc1C)c1ccc(OC(F)F)cc1	–	?	?	–	–	16.4µM
Cc1ccc([N+](=O)[O-])cc1S(=O)(=O)NCC1COc2ccccc2O1 (stereo unspecified)	–	–	?	–	–	–
Cc1ccc(S(=O)(=O)c2cc3c(=O)n4ccccc4nc3n(C3CCCCC3)c2=N)cc1	–	–	?	–	–	21µM
Cc1ccccc1CNC(=O)Cn1nc(C)c2nn(-c3ccc(Cl)cc3)c(C)c2c1=O	·	–	?	–	·	?
CCn1c(SCC(=O)Nc2nc3ccc(C)cc3s2)nc2c(c1=O)SC(C)C2 (stereo unspecified)	–	?	16µM	–	-83	10µM
O=C(Cn1ncc(Cl)c(Cl)c1=O)NC1CCS(=O)(=O)C1 (stereo unspecified)	–	–	23µM	–	–	21µM
CC1CN(C(=O)/C=C/c2ccc(SC(F)F)cc2)CC(C)O1 (stereo unspecified)	–	–	?	–	–	13µM
O=C(c1ccccc1)c1ccccc1N1C(=O)C=CC1=O	–	?	0.731µM	–	-97.7	1.64µM
CCN(CC(=O)N1CCC(C(N)=O)CC1)S(=O)(=O)c1cc(Cl)ccc1Cl	–	–	–	–	–	–
COc1ccc2c(CNCc3ccco3)c(C(=O)O)n(Cc3ccc(F)cc3Cl)c2c1	·	–	?	–	·	2.6µM
COc1ccc(C2(c3ccc(OC)cc3)NC(=O)N(CC(=O)NCC(F)(F)F)C2=O)cc1	–	–	–	–	–	–
CCOc1ccc(-c2cnc(NCc3ccc(C(F)(F)F)cc3)n2C)cc1	·	?	5.2µM	–	·	5.8µM
O=C(NCCN1CCOCC1)c1ccc2c(c1)N(Cc1ccc(F)cc1)C(=O)CS2	–	–	–	–	–	–
COc1cc(=O)n2c(c1C(=O)N(C)Cc1nonc1C)CCN(Cc1ccccc1F)CC2	·	·	–[9.04 µM]	·	·	–
Cn1c(=O)c(NC2CCCCC2)c2c3c(cccc31)C(=O)c1ccccc1-2	–	–	?	–	-66	?
COc1ccc(Cl)cc1NC(=O)C/C(C)=N/NC(=O)COc1ccc(C)cc1	–	–	–	–	–	–
O=C(O)C1Nc2ccc(C(F)(F)F)cc2C2OCCC12 (stereo unspecified)	–	–	–	–	–	–
NNc1nc(-c2ccccc2)cc(-c2ccccc2)n1	–	–	16.4µM	–	?	?
O=C(Nc1cc(S(=O)(=O)N2CCOCC2)ccc1OCC(F)(F)F)C1CCCC1	·	–	–	–	–	–
CCN(CC)C(=O)Cn1c(SCCOc2ccc(Cl)cc2)nc2ccccc21	·	?	?	–	·	20.6µM

Screening data (PubChem BioAssay)
